# This is one part of a sample in which hits are shown more often than they occur.
# mHTT-CaM PPI inh – disrupts binding of mutant huntingtin to calmodulin; AlphaScreen His-mHTT/GST-CaM binding, luminescence; inhibition, % at 15 µM; hit rate 3.6% among 190,000
# Pf apPOL block – Pf-apPOL DNA polymerase inhibition; Recombinant Pf-apPOL, molecular beacon fluorescence, 1.5 h; inhibition, % at 10 µM; hit rate 0.25% among 210,000
# Hits are given with their value; 0 = inactive; - = no result shown. Cut-off read from the data, not from the text of the source: active = inhibition above about 50%; inactive = the rest.
SMILES,mHTT-CaM PPI inh,Pf apPOL block
O=C(NCc1ccccn1)c1nc(-c2ccc(Cl)cc2)n2c1CCCCC2,54,0
CCCN1CCN(C(=O)c2ccc3[nH]c4c(c3c2)CN(C(C)=O)CC4)CC1,0,0
O=c1cccnn1CCNS(=O)(=O)c1ccccc1C(F)(F)F,0,0
COc1ccc(-c2coc3c(CN4CCCCC4)c(O)ccc3c2=O)cc1OC,0,0
N#CCCc1cccc(NC(=O)c2cc3n(n2)C(C(F)(F)F)CC(c2ccc(Cl)cc2)N3)c1 (stereo unspecified),74,0
CC1=CC(c2ccccc2)n2nc(NC(=O)c3ccc([N+](=O)[O-])cc3)nc2N1 (stereo unspecified),0,0
COCCN1COc2ccc3c(=O)c(Oc4cccc(OC)c4)c(C(F)(F)F)oc3c2C1,0,0
COc1ccc(NC(=O)N2CCC3(C2)C(=O)Nc2ccccc23)c(OC)c1 (stereo unspecified),0,0
CS(=O)(=O)N(Cc1ccccc1Cl)c1ccc(C(N)=O)cc1,0,0
CCN(CCC#N)c1ccccc1,0,0
CN(C)C1CCN(Cc2c(F)cccc2Cl)CC1CO (stereo unspecified),0,0
Cc1occc1C(=O)Nc1ccc(I)cc1C(=O)O,59.8,0
COc1ccc(/C=C2/SC(=Nc3ccccc3Cl)NC2=O)c(OC)c1,0,0
Cc1ccc(Oc2ccc(C#N)cc2[N+](=O)[O-])c(-n2nc3ccccc3n2)c1,0,0
COc1cccc(NC2=C(N(C)C)C(=O)c3ccccc3C2=O)c1,57.6,0
COc1cc(Sc2ccc(Cl)cc2)ccc1[N+](=O)[O-],-,0
O=[N+]([O-])c1cc(S(=O)(=O)N2CCc3ccccc32)ccc1N1CCc2ccccc21,74.0,0
COc1cccc(-c2noc(C3CCN(C(=O)c4cccc(F)c4)CC3)n2)c1,0,0
O=C(Nc1ccc(Cl)cc1)c1cc(S(=O)(=O)NC2CCCC2)ccc1F,0,0
O=C(c1csc(-c2ccc(N3CCCC3)nc2)n1)N1CCCCC1,0,0
COc1cc(-c2nc(-c3ccc(NC(=O)c4cccc(Cl)c4)cc3)no2)cc(OC)c1OC,0,0
CN1OCC(S(=O)(=O)N(C)C2CCCCC2)C1c1cccc(F)c1F (stereo unspecified),0,0
O=C(CNc1ccccc1-c1nc2ccccc2[nH]c1=O)NC1CCCC1,0,0
O=C(CCc1csc2nc(C3CC3)cn12)NCc1ccc(OC(F)(F)F)cc1,0,0
Clc1ccc(N2Cc3ccccc3C2)cc1Cl,87.0,0
SMILES,mHTT-CaM PPI inh,Pf apPOL block
COc1ccccc1OCC(=O)NCc1ccccn1,0,0
N#CC1=C(N)N(c2ccc(Br)cc2F)C2=C(C(=O)CCC2)C1c1cccs1 (stereo unspecified),54,0
CC(C)(C)c1ccc(C(=O)N2CCC(=O)N([C@H](COCc3ccc(Cl)cc3)Cc3ccccc3)CC2)cc1,0,0
CC1CCCN(S(=O)(=O)c2ccc(C(=O)Nc3nc(-c4ccccn4)cs3)cc2)C1 (stereo unspecified),100.0,0
Cc1cc(C)n2nc(SCc3ccc(F)cc3Cl)nc2n1,52.0,0
COc1ccc(OC)c(/C=C/c2ccc3cccc(O)c3n2)c1,0,0
O=C(CCn1nnc(-c2cccc(Cl)c2Cl)n1)NN=Cc1ccccc1Cl,-,0
O=C(O)C1CC=CCC1C(=O)Nc1ccc(F)cc1F (stereo unspecified),0,0
N#Cc1ccc(NC(=O)c2cnn3c(C(F)(F)F)cc(-c4ccco4)nc23)cc1,0,0
COc1cccc2c1c(NS(=O)(=O)c1cc(Cl)sc1Cl)nn2C,-,0
CC(=O)Nc1nc(-c2ccccc2)c(-c2ccccc2)o1,0,0
O=C(O)c1cc2c3c(c1)C1C=CCC1C(c1ccccc1F)N3CC1CC=CC21 (stereo unspecified),70,0
O=[N+]([O-])C(=C1SCCCS1)C(=C(Cl)Cl)N1CCOCC1,0,0
CCCSc1nnc2c(n1)OC(c1cccnc1)Nc1ccccc1-2 (stereo unspecified),0,51.9
N=C1S/C(=C\c2ccc(-c3cccc(F)c3)o2)C(=O)N1c1nccs1,62.0,0
CC(C)n1cc2cc(C(=O)NCc3ccc(N4CCOCC4)cc3)sc2c1,0,0
COc1cc(OC)cc(C(=O)N2CCn3cnnc3C2)c1,0,0
CCc1ccc(N(CC(=O)O)S(=O)(=O)c2ccccc2)cc1,0,0
O=C(Nc1c2c(nn1-c1ccc([N+](=O)[O-])cc1)CSC2)c1ccc([N+](=O)[O-])cc1,0,0
Cc1cccc(-n2cc(C3CCN(C(=O)NCc4ccco4)CC3)cn2)c1,0,0
Cc1ccc(S(=O)(=O)N2CCC(=O)N([C@H](COCc3ccc(C(F)(F)F)cc3)C(C)C)CC2)cc1,0,0
CCN1CCN(CC(=O)N2N=C(c3ccc(C)c(C)c3)CC2c2cccn2C)CC1 (stereo unspecified),99,0
CC1(C)CC(=O)C2=C(C1)N=C1c3ccccc3C(=O)C1C2c1ccc([N+](=O)[O-])cc1 (stereo unspecified),0,0
COc1ccc(/C=C2/C(=O)ON=C2C)cc1Cl,0,0
CCOc1cccc(C(=O)Nc2ccccc2F)c1,0,0
SMILES,mHTT-CaM PPI inh,Pf apPOL block
CCOC(=O)Cc1nc(-c2ccccn2)n[nH]1,98,0
O=C(Cc1cccs1)N1CCc2nc3cc(-c4ccccc4Cl)[nH]n3c(=O)c2C1,52,0
Cc1nc(NN=Cc2ccc([N+](=O)[O-])cc2)c2sc(=S)n(-c3ccccc3)c2n1,-,0
CN(C)c1cccc(C(=O)N2CCC(CCOc3ccccc3F)CC2)c1,95.0,0
COc1ccc(NS(=O)(=O)c2ccc(NS(=O)(=O)c3ccc(NC(C)=O)cc3)cc2)cc1,0,0
COc1ccc(C2CC(c3ccc(Cl)cc3)Nc3nnnn32)c(OC)c1OC (stereo unspecified),0,0
Cc1cc(C)nc(Nc2nc(C(=O)N3CCN(C(=O)c4ccco4)CC3)cs2)n1,0,0
CCN1C(=O)c2cccnc2Sc2cc(NC(=O)c3ccccc3C)ccc21,0,0
CCc1cccc(Nc2c(-c3nc(C)no3)cnc3nc(C)ccc23)c1,68,0
CCNc1nc(NCC)n2c(SCC(=O)Nc3cccc(Cl)c3Cl)nnc2n1,0,0
COc1ccc(-c2nc3cccnc3n2C2CCN(C(=O)NCc3cccc(F)c3)C2)cc1 (stereo unspecified),0,0
O=C(C1CCCCC1)N1CCC(O)(c2ccccc2)C(N2CCCC2)C1 (stereo unspecified),51,0
COc1ccc(OC)c(-c2cc(C(=O)NCC#CCN3CCc4ccccc4C3)[nH]n2)c1,53.3,0
O=C(c1cc(-c2ccccc2F)nc2cc(-c3ccccc3)nn12)N1CCCC1,0,0
Cc1ccc(Nc2nccc(C3CCCN(C(=O)c4ccco4)C3)n2)cc1 (stereo unspecified),87,0
Cc1ccc(C(=O)Nc2ccc(S(=O)(=O)O)c3cc(S(=O)(=O)O)cc(S(=O)(=O)O)c23)cc1NC(=O)c1cccc(NC(=O)Nc2cccc(C(=O)Nc3cc(C(=O)Nc4ccc(S(=O)(=O)O)c5cc(S(=O)(=O)O)cc(S(=O)(=O)O)c45)ccc3C)c2)c1,-,53.4
O=C(OCc1cc(-c2ccc(F)cc2F)on1)c1ccc2nc[nH]c2c1,0,0
CNC(=O)c1sc(-c2ccc(F)cc2)nc1C,0,0
Cn1cnc2c1CN(C(=O)c1ccc(F)c(Cl)c1)CC2,0,0
CN1C(=O)Cc2cc(C(=O)NCc3ccc(C(F)(F)F)cc3)ccc21,0,0
COc1ccc(NC(=O)c2cc3cn(C4CC4)cc3s2)c(C)c1,52,0
Cc1ccc(C(=O)NC2CCC(NC(=O)c3ccc(C)cc3)CC2)cc1 (stereo unspecified),0,0
CC(C)c1cc(C2CCCN2C(=O)Cc2c(F)cccc2Cl)on1 (stereo unspecified),0,0
O=C1CN(C(=O)c2ccc(Cl)cc2)C(c2ccc(F)cc2)c2cc(Br)ccc2N1 (stereo unspecified),56,0
COc1ccc(C/C(N)=N/OC(=O)c2ccccc2Cl)cc1,0,0

# Screening data from PubChem.
